Holding throughout (experiment): NCI-60 one-dose screen, 48 h (100 = growth as untreated, 0 = no growth, -100 = all killed)
Holding throughout (conditions): 10 µM unless noted

Assay [1] relates to NCI-H23 lung.
The subject of assay [2] is NCI-H226 lung.
For assay [3], the system named is NCI-H322M lung.
Assay [4] deals with HOP-62 NSCLC.
The subject of assay [5] is NCI-H460 lung.
For assay [6], the system named is HOP-92 NSCLC.
Assay [7] concerns NCI-H522 lung.
In assay [8] the test system is A549/ATCC NSCLC.
For assay [9], the system named is 786-0 renal.
For assay [10], the system named is COLO 205 colon.
The subject of assay [11] is DU-145 prostate.
Assay [12] concerns K-562 leukemia.
For assay [13], the system named is MALME-3M melanoma.
Assay [14] deals with MDA-MB-231 breast.
The test system of assay [15] is RXF 393 renal.
The test system of assay [16] is SF-268 CNS.
Assay [17] concerns SF-539 CNS.
Assay [18] has as its system UACC-257 melanoma.
Assay [19] deals with M14 melanoma.

Data on eight compounds can be found in PubChem BioAssay (NCI).

Compounds without any hit were thinned out: in the full panel of roughly 83,000, 20% have a hit.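 Testing used 96-well plates and a 48-hour single-concentration exposure. Example: -40 means 40% of the starting cells died.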 Values without a mark were called inactive. Activity calls are given as the source filed them. How the source made its calls: active means growth percent below 10; inactive means the rest.

Take `O=C(Oc1c(Cl)c(Cl)c(Cl)c(Cl)c1Cl)C1CCCN1C(=O)OCc1ccccc1` (configuration not stated): the growth in assay [1] is 33.5%; in assay [2], 68.3%; in assay [3], 39.9%; in assay [4] it was 60.2%; in assay [5] it was 13.2%; in [6] it was -0.576% (active). Also, the growth was 12.4% in assay [7]; 17.2% in [8]; 67.7% in assay [9]; 35.9% in assay [10]; 60.9% in assay [11]; 17.3% in assay [12]. Further, the growth was 72.3% in assay [13]; 69.1% in assay [14]; 92.2% in [15]; 42.2% in assay [16]; 50.5% in assay [17]; 82.1% in [18]. Further, the growth in [19] was 78.9%.

For the compound `COc1ccc2[nH]c(O)c(/C=c3/ccc4c(c3)N=C(c3ccc(F)cc3)N=4)c2c1`, the growth in assay [1] is 71.7%; in assay [2], 85.4%; in [3], 49.4%; in [4], 34.2%; in [5], 36.9%; in [6], 4.86% (active). Further, the growth in assay [7] is 81%; in [8], 37.6%; in assay [9] it was -30.1% (active); in assay [10] it was 72.9%; in assay [11] it was 67.6%; in assay [12] it was 57.7%. Also, the growth in assay [13] was -18.6% (active); in [14] it was 83.2%; in assay [15], 11.5%; in [16], 83.2%; in assay [17], 80.3%; in assay [18], 82.5%. The growth in assay [19] was 68.4%.

For the compound `Cc1ccc(CSCc2ccc(C(=O)NC3CC3)o2)cc1`, the growth was 82% in assay [1]; 105% in [2]; 80.8% in [3]; 109% in assay [4]; 52.2% in assay [5]; 75.2% in assay [6]. Further, the growth in assay [7] is 43.5%; in [8], 45.3%; in [9] it was 91.6%; in assay [10] it was 63.7%; in assay [11], 80.5%; in assay [12], 40%. Moreover, the growth is 96.4% in assay [13]; 35.3% in [14]; 92.7% in assay [15]; 83.2% in [16]; 79.8% in [17]; 93.5% in assay [18]. The growth in [19] is 57.3%.

`CCCCNCC(O)c1cc(-c2ccc(C(F)(F)F)cc2)nc(-c2ccc(C(F)(F)F)cc2)c1` (configuration not stated): the growth in [1] was -63.9% (active); in assay [2] it was -76.2% (active); in [3], -74.3% (active); in assay [4] it was -90.5% (active); in assay [5] it was -76.7% (active); in assay [6] it was -86% (active). For the same compound, the growth in assay [7] was -79% (active); in assay [8] it was -83.5% (active); in assay [9] it was -78.7% (active); in assay [10], -87.2% (active); in assay [11], 6.08% (active); in [12], -59.5% (active). The growth was -41.6% (active) in assay [13]; -71.9% (active) in [14]; -94.4% (active) in assay [15]; -86% (active) in assay [16]; -74.9% (active) in assay [17]; -70.3% (active) in assay [18]. In assay [19], the growth was -79.7% (active).

Regarding `CC(=O)[C@H]1CC[C@H]2[C@@H]3CC[C@H]4CC=CC[C@]4(C)[C@H]3CC[C@]12C`, the growth in [1] was 96.8%; in [2] it was 92.9%; in [3], 95.2%; in [4] it was 109%; in [5], 104%; in [6], 101%. The growth in assay [7] is 40%; in assay [8] it was 84%; in [9] it was 91.7%; in assay [10] it was 106%; in [11], 111%; in [12] it was 84.9%. In addition, the growth in assay [13] is 84%; in assay [14], 99.4%; in assay [15], 98.2%; in assay [16], 102%; in assay [17], 91.6%; in [18], 75.6%. Further, the growth in assay [19] is 90.3%.

Consider `O=[N+]([O-])c1cccc([I+]c2ccccc2)c1`, for which the growth was 49.8% in assay [1]; 59% in assay [2]; 76.6% in [3]; -26.8% (active) in assay [4]; 18.2% in assay [5]; 93.6% in assay [6]. Further, the growth in assay [7] is 50.3%; in assay [8], 47.7%; in assay [9], 70.8%; in assay [10], 40.1%; in assay [11], 58.5%; in assay [12] it was 27.3%. For the same compound, the growth in assay [13] was 49.4%; in [14] it was 83.2%; in [15], 72.4%; in assay [16] it was 50.1%; in assay [17] it was 65.6%; in assay [18], 80.1%. Also, the growth in assay [19] was 56.6%.

As for `Brc1ccccc1Cn1c(-c2cncs2)nc2ccccc21`, the growth in assay [1] is 85.4%; in assay [2], 70.5%; in assay [3], 86.6%; in [4] it was 76%; in assay [5] it was 80.8%; in assay [6], 0.748% (active). The growth was 66.8% in assay [7]; 82.7% in [8]; 90.6% in [9]; 84.9% in assay [10]; 98.4% in assay [11]; 74.6% in assay [12]. Further, the growth is 98% in [13]; 71.2% in [14]; 97.6% in assay [15]; 92.1% in assay [16]; 88.5% in assay [17]; 96% in assay [18]. Moreover, in assay [19], the growth was 92.9%.

As for `CCN(CC)Cc1cc(Nc2nc(NC3CCC(N(C)C)CC3)c3ccccc3n2)ccc1OC` (configuration not stated), the growth in assay [1] is 87.8%; in [2], 75.5%; in assay [3] it was 76.5%; in assay [4], 79.4%; in assay [5], 89.7%; in assay [6], 25.3%. In addition, the growth is 44% in assay [7]; 67.8% in assay [8]; 97.8% in assay [9]; 12% in [10]; 98.8% in assay [11]; 7.54% (active) in [12]. The growth in assay [13] was 69.1%; in assay [14] it was 39.8%; in assay [15] it was 74.9%; in assay [16], 69.8%; in assay [17], 73.9%; in assay [18], -32.6% (active). Moreover, the growth in assay [19] was -10.2% (active).
